Drawing on PubChem BioAssay (EPA / NIEHS), this text covers outcome and AC50 for 22 compounds.

A short description of assay [1]: APR_HepG2_CellLoss_72hr: Apredica 72-hour HepG2 Assay for Cell Loss (AID 2282915). Conditions: high-content imaging. In outline:
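HepG2 cells were exposed for 72 hr to compounds at 0.39–200 uM (ten concentrations, duplicate) in 0.5% v/v final DMSO. Nuclei were stained with Hoechst 33342 after 3.7% formaldehyde fixation, imaged at 20x, and counted; fits bidirectional versus DMSO.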

Assay [2] is described as follows: APR_HepG2_MitoMembPot_72hr: Apredica 72-hour HepG2 Assay for Mitochondrial Membrane Potential (AID 2282917). Conditions: imaging, actives raise or lower the signal. Summed up: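 HepG2 cells exposed 72 h to compounds at 0.39–200 uM (0.5% v/v DMSO, duplicates); MitoTracker Red CMXRos 250 nM loaded 30 min before 3.7% formaldehyde fixation, imaged by HCS fluorescence. Bidirectional fit versus DMSO.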

Assay [3] is described as follows: APR_HepG2_MitoticArrest_72hr: Apredica 72-hour HepG2 Assay for Mitotic Arrest (AID 2282918). The conditions noted are these: high-content imaging, actives raise or lower the signal. In outline:
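Read-out is phospho-histone H3 immunofluorescence with Hoechst nuclear segmentation, imaged at 20x. Human HepG2 liver cells received ten concentrations (0.39–200 uM, final DMSO 0.5% v/v) for 72 hr before fixation. Gain or loss of signal was fitted relative to DMSO.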

Assay [4] can be described thus: APR_HepG2_MicrotubuleCSK_72hr: Apredica 72-hour HepG2 Assay for Microtubule CSK Stabilty (AID 2282919). Conditions: HepG2 microtubule cytoskeleton, high-content imaging, actives raise or lower the signal. Summed up: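 HepG2 human liver cells were dosed for 72 h at ten concentrations from 0.39 to 200 uM in duplicate (0.5% v/v DMSO final). Fixed, permeabilized cells were immunostained for alpha-tubulin (Cy5) with a Hoechst counterstain and imaged at 20x.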

A short description of assay [5]: APR_HepG2_P-H2AX_24hr: Apredica 24-hour HepG2 Assay for H2AX Phosphorylation (AID 2282920). The conditions noted are these: high-content imaging, actives raise or lower the signal. In outline:
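HepG2, 24 hr, cpd 0.39–200 uM (10 conc, duplicate), DMSO 0.5% v/v final. Fix 3.7% formaldehyde, Triton X-100 permeabilize, anti-phospho-H2A.x 1:200 + Hoechst 2 ug/mL. Imaged, bidirectional fit vs DMSO.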

Assay [6] can be described thus: APR_HepG2_StressKinase_72hr: Apredica 72-hour HepG2 Assay for Stress Kinase (AID 2282921). Conditions: HepG2 stress kinase (phospho-c-Jun) imaging, actives raise or lower the signal. Summed up:
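Fluorescence intensity of Cy3-tagged anti-phospho-c-Jun antibody, quantified per cell from Hoechst-defined nuclei across six images per well, served as the read-out following 72 h exposure (0.39–200 uM, 0.5% v/v DMSO).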

Assay [7] can be described thus: APR_HepG2_StressKinase_24hr: Apredica 24-hour HepG2 Assay for Stress Kinase (AID 2282922). The conditions noted are these: HepG2 stress kinase (phospho-c-Jun) imaging, actives raise or lower the signal. Summed up: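 HepG2 cells exposed 24 hr to compound at 0.39–200 uM (10 concentrations, duplicate), 0.5% v/v DMSO final. Fixed in 3.7% formaldehyde, permeabilized with Triton X-100, immunolabeled for phospho-c-Jun with Hoechst 33342; HCS fluorescence imaging, bidirectional fit versus DMSO.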

Assay [8] is described as follows: APR_HepG2_p53Act_72hr: Apredica 72-hour HepG2 Assay for p53 Activation (AID 2282923).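 Note: average cellular p53 protein immunofluorescence intensity in HepG2 cells.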 Conditions: high-content imaging, actives raise or lower the signal. In outline:
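HepG2 monolayers receive test compounds in duplicate at ten concentrations (0.39 through 200 uM) for 72 hr. They are then formaldehyde-fixed, antibody-labelled for p53, Hoechst-stained and imaged, with activity fitted bidirectionally versus DMSO.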

Assay [9] is described as follows: APR_HepG2_MitoMass_72hr: Apredica 72-hour HepG2 Assay for Mitochondrial Mass (AID 2282924).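 Note: MitoTracker Red CMXRos stain intensity per cell imaged as mitochondrial mass.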 Conditions: high-content imaging, actives raise or lower the signal. Summed up: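 HepG2 cells were exposed for 72 hr to compounds at 0.39–200 uM (ten concentrations, duplicate, 0.5% v/v DMSO final). Live cells were stained with 250 nM MitoTracker Red CMXRos for 30 min, then fixed in 3.7% formaldehyde and imaged by HCS fluorescence.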

Assay [10] in a line: APR_HepG2_P-H2AX_72hr: Apredica 72-hour HepG2 Assay for H2AX Phosphorylation (AID 2282916).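 Note: phospho-histone H2A.x immunostain intensity per cell marking DNA damage.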 Conditions: imaging, actives raise or lower the signal. In outline: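 Following 72 hr treatment with 0.39–200 uM compound, HepG2 cells were formaldehyde-fixed, permeabilized and stained for phospho-H2A.x; signal was measured by high-content imaging and fitted bidirectionally against DMSO controls.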

The source made the active and inactive calls. Rule for the calls: active = hit-call score of the fitted dose curve at least 0.9, where 1 is the maximum; inactive = score below 0.9.

By AC50 is commonly meant the concentration giving half of the maximal activity seen.

On to `CCCCCCC(=O)OCC`, for which the compound was classed as inactive in [1], in assay [2], in [3], in assay [4], in [5] and in assay [6]. In addition, the compound was called inactive in [7], in [8] and in [9].

Turning to `COc1cc(/C=C/C(=O)CC(=O)/C=C/c2ccc(O)c(OC)c2)ccc1O`, the AC50 in [1] was 9.56 µM (active); in [10], 15.1 µM (active); in assay [3], 22 µM (active); in assay [4], 15.9 µM (active); in assay [5], 76.1 µM (active); in assay [6], 11.2 µM (active). Besides, the concentration at half-maximal activity (AC50) in assay [7] was 47.9 µM (active); in assay [8], 19.1 µM (active); in assay [9] it was 22.2 µM (active). For the same compound, in assay [2], the outcome was inactive.

For the compound `CCCCCCCCCCCCCCCCCC(=O)O`, the result in [1], in [10], in [2], in [4], in assay [5] and in assay [6] was inactive. In addition, the compound was called inactive in [7], in assay [8] and in assay [9]. The AC50 in [3] was 49.9 µM (active).

For `CCCCCCCCCCCCCO`, the AC50 was 113 µM (active) in assay [1], 108 µM (active) in assay [10], 120 µM (active) in assay [2] and 104 µM (active) in [3]. Further, the compound was called inactive in assay [4], in assay [5], in [6], in assay [7], in [8] and in assay [9].

As to `Cc1ccc(C)c(O)c1C`, the half-maximal activity concentration (AC50) in assay [1] is 12.4 µM (active); in assay [3], 13.4 µM (active); in assay [8], 16.9 µM (active); in assay [9], 9.74 µM (active). The compound was classed as inactive in assay [2], in [4], in assay [5], in [6] and in assay [7].

For `Cc1ccc(C(C)C)c(O)c1`, the compound was called inactive in assay [1], in assay [10], in [2], in assay [3], in [4] and in [5]. Also, the outcome in assay [6], in assay [7], in assay [8] and in assay [9] was inactive.

Consider `Cc1ccc2ncccc2c1`, for which the call in [1], in assay [10], in assay [2], in assay [3], in assay [4] and in [5] was inactive. In addition, the call in assay [6], in assay [7], in assay [8] and in assay [9] was inactive.

For `COC(=O)c1ccc(O)cc1`, the compound was classed as inactive in assay [1], in [10], in [2], in assay [3], in assay [4] and in [5]. Further, the compound was called inactive in assay [6], in assay [7], in assay [8] and in assay [9].

For `CC(CO)OC(C)CO` (stereo not given) (tested in a mixture with another compound), the compound was called inactive in [1], in assay [10], in assay [2], in assay [3], in [4] and in assay [5]. Moreover, the call in assay [6], in assay [7], in assay [8] and in assay [9] was inactive.

On to `CCc1c(C(=O)NN2CCCCC2)nn(-c2ccc(Cl)cc2Cl)c1-c1ccc(Br)cc1`, for which the AC50 in assay [1] was 27.2 µM (active); in assay [2], 113 µM (active); in [3] it was 27.7 µM (active); in [4], 30 µM (active); in assay [5], 70.4 µM (active); in [6], 32.8 µM (active). The concentration at half-maximal activity (AC50) in [9] is 162 µM (active). Also, the compound was called inactive in assay [10], in [7] and in assay [8].

Take `CCNc1cccc(C)c1`: the compound was called inactive in assay [1], in assay [2], in assay [3], in [4], in assay [5] and in assay [6]. Further, the outcome in [7], in assay [8] and in [9] was inactive.

On to `O=c1[nH]cc(F)c(=O)[nH]1`, for which the AC50 in [1] is 2.45 µM (active). In addition, the call in assay [2], in assay [3], in [4], in [5], in assay [6] and in [7] was inactive. Further, the call in [8] and in assay [9] was inactive.

For the compound `Cc1oc(-c2ccccc2)nc1CCOc1cccc2c1ccn2CCC(=O)O`, the compound was classed as inactive in assay [1], in assay [10], in assay [2], in [3], in assay [4] and in assay [5]. Also, the compound was called inactive in assay [6], in assay [7], in assay [8] and in assay [9].

In the case of `Nc1ccc2c(c1)C(=O)c1ccccc1C2=O`, the AC50 is 11.5 µM (active) in [1]; 16.2 µM (active) in assay [10]; 10.2 µM (active) in assay [3]; 21.2 µM (active) in assay [5]; 19.3 µM (active) in assay [8]. The compound was called inactive in assay [2], in assay [4], in assay [6], in assay [7] and in assay [9].

As to `NS(=O)(=O)c1cc2c(cc1Cl)NCNS2(=O)=O`, the outcome in assay [1], in assay [10], in [2], in assay [3], in assay [4] and in assay [5] was inactive. Further, the compound was called inactive in assay [6], in assay [7], in assay [8] and in assay [9].

As to `CN1CCCC1=O`, the outcome in [1], in assay [10], in [2], in assay [3], in assay [4] and in assay [5] was inactive. Moreover, the compound was called inactive in [6], in assay [7], in assay [8] and in assay [9].

As to `CCCCCC(=O)O`, the call in assay [1], in assay [2], in assay [3], in assay [4], in assay [5] and in assay [6] was inactive. The result in [7], in assay [8] and in [9] was inactive.

For the compound `COc1ccc2c(c1)c(CC(=O)O)c(C)n2C(=O)c1ccc(Cl)cc1`, the result in [1], in assay [2], in assay [3], in assay [4], in assay [5] and in assay [6] was inactive. The compound was classed as inactive in assay [7], in [8] and in assay [9].

As for `c1cc(-c2ccncc2)ccn1`, the outcome in [1], in assay [2], in [3], in assay [4], in assay [5] and in assay [6] was inactive. In addition, the compound was classed as inactive in [7], in assay [8] and in assay [9].

Regarding `Nc1ccc(S(=O)(=O)c2ccc(N)cc2)cc1`, the compound was called inactive in assay [1], in [2], in assay [3], in assay [4], in [5] and in [6]. In addition, the compound was classed as inactive in [7], in assay [8] and in [9].

Take `CC=Cc1ccc(O)c(OC)c1`: the call in [1], in assay [2], in assay [3], in assay [4], in [5] and in assay [6] was inactive. The compound was called inactive in assay [7], in assay [8] and in assay [9].

With `CC(=O)C(C)=CC1C(C)=CCCC1(C)C` (stereo not given), the result in assay [1], in assay [2], in [3], in assay [4], in assay [5] and in [6] was inactive. The compound was classed as inactive in assay [7], in assay [8] and in [9].
